Results: PubChem BioAssay (NCATS)
Results filed as inconclusive are left out. The source made the active and inactive calls. Unless noted, calls come from the whole dose curve; as a rule, active = well fitted curve in the direction sought with a large enough effect; inconclusive = small, poorly fitted or top-dose-only effect, or another doubt; inactive = no such curve, though single readings can be large; an effect the other way counts as inactive or inconclusive.

Tests used:
[1] = KB-3-1 P-gp reporter qHTS against the NCATS DSHEA and TCM libraries (AID 1919975); note: 0% is about no effect
In short: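 Parental KB-3-1 human cervical adenocarcinoma cells (500 cells/well, DMEM + 10% FBS) were treated with substances for ~72 h at 37C; viability was read by CellTiter-Glo luminescence.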

[2] = target: Cytochrome P450 1A2 (Homo sapiens) (UniProt P05177); experiment: qHTS for inhibitors of CYPIA2 against the NCATS DSHEA and TCM libraries (AID 1919976);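 note: light from luciferin formed by CYP1A2 from a pro-luciferin substrate; % is set by controls: 0 for no effect and ±100 for the full control effect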
In short: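 Furafylline served as the plate control. Compounds met CYP1A2 and pro-luciferin substrate 15 min before NADPH regeneration solution (1x) was added; after 30-45 min at RT, P450-Glo reagent was added for 30 min and luminescence was measured.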

[3] = qHTS Counterscreen for compound interference against the NCATS DSHEA and TCM libraries (AID 1919978); conditions: firefly luciferase detection reagent interference, luminescence; note: % of control where 0% means no effect
In short: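 D-luciferin (1 uM final) or 100 mM potassium phosphate buffer alone was preincubated 15 min at RT with compounds (19.5 nM to 39.8 uM final). Luciferin detection reagent was then added and luminescence read after 30 min at RT.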

[4] = target: Nuclear receptor subfamily 1 group I member 2 (Homo sapiens) (UniProt O75469); experiment: Dual reporter qHTS for agonist of Pregnane X Receptor (hPXR) against the NCATS DSHEA and TCM libraries: Luminescence readout (AID 1920059); note: potency is the fitted concentration of half-maximal effect; for activation: 0% is about no effect
In short: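 hPXR-LucHepG2 cells in phenol red-free DMEM with 5% charcoal-stripped FBS, 2000 cells/well, attached 5 h, then exposed 24 h at 37C to compounds; rifampicin as positive agonist control (2.8 nM–92 uM). Luciferase luminescence read.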

[5] = target: Nuclear receptor subfamily 1 group I member 2 (Homo sapiens) (UniProt O75469); experiment: Dual reporter qHTS for antagonist of Pregnane X Receptor (hPXR) against the NCATS DSHEA and TCM libraries: Luminescence Readout (AID 1920060); note: 0% is about no effect
In short: (§1)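 Rifampicin-stimulated (2 uM final) hPXR-luciferase HepG2 cells were treated for 24 h with DSNP/TCM substances. Viability came from CellTiter-Fluor fluorescence, reporter activity from ONE-Glo luminescence.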

[6] = Dual reporter qHTS for antagonist of Pregnane X Receptor (hPXR) against the NCATS DSHEA and TCM libraries: Fluorescence Readout (AID 1920061); note: 0% is about no effect
In short: as §1

[7] = qHTS profiling for inhibitors of Plasmodium falciparum proliferation (AID 504749); note: potency is the fitted concentration of half-maximal effect;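 for activity, negative = inhibition: 0% = DMSO vehicle and full inhibition = artemisinin control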; for all read-outs here: nearly all actives have a fitted effect of over 60% in size; conditions: P. falciparum in erythrocytes, SYBR Green DNA, 72 h; for activity, negative = inhibition: at 28.7 µM (top of the series)
In short: (§2)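 Fluorescence of SYBR Green-bound parasite DNA, read at 485/535 nm, served as the growth measure. Infected erythrocytes were cultured with compound 72 h; artemisinin (0.29 uM) and DMSO wells defined the normalization range.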

3D7 = experiment: as above; conditions: P. falciparum in erythrocytes, SYBR Green DNA, 72 h; series mostly up to 28.7 µM
In short: as §2

AA1029 = experiment: as above; conditions: P. falciparum in erythrocytes, SYBR Green DNA, 72 h; series mostly up to 28.7 µM
In short: as §2

AS120 = experiment: as above; conditions: P. falciparum in erythrocytes, SYBR Green DNA, 72 h; series mostly up to 28.7 µM
In short: as §2

ATS189 = experiment: as above; conditions: P. falciparum in erythrocytes, SYBR Green DNA, 72 h; series mostly up to 28.7 µM
In short: as §2

ATS95 = experiment: as above; conditions: P. falciparum in erythrocytes, SYBR Green DNA, 72 h; series mostly up to 28.7 µM
In short: as §2

C2A = experiment: as above; conditions: P. falciparum in erythrocytes, SYBR Green DNA, 72 h; series mostly up to 28.7 µM
In short: as §2

CP185 = experiment: as above; conditions: P. falciparum in erythrocytes, SYBR Green DNA, 72 h; series mostly up to 28.7 µM
In short: as §2

CP191 = experiment: as above; conditions: P. falciparum in erythrocytes, SYBR Green DNA, 72 h; series mostly up to 28.7 µM
In short: as §2

CP192 = experiment: as above; conditions: P. falciparum in erythrocytes, SYBR Green DNA, 72 h; series mostly up to 28.7 µM
In short: as §2

CP194 = experiment: as above; conditions: P. falciparum in erythrocytes, SYBR Green DNA, 72 h; series mostly up to 28.7 µM
In short: as §2

[8] = qHTS drug screen for cell cycle checkpoint inhibitors in PARPi-resistant BRCA-mutant ovarian cancer cell lines. (AID 1963452; calls by dose curve); conditions: PEO1/OlaR viability, CellTiter-Glo luminescence, 96 h, stronger effect = lower value
In short: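 PEO1, PEO4 and PEO1/OlaR ovarian cancer cells, 600 per well, exposed 96 h at 37C to a dilution series. Viability read by CellTiter-Glo luminescence, normalized to DMSO and empty wells; activity summarized as Z-AUC.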

[9] = Dual reporter qHTS for agonist of Pregnane X Receptor (hPXR) against the NCATS DSHEA and TCM libraries: Fluorescence readout (AID 1920058); note: 0% is about no effect
In short: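 In this qHTS counter-read, reporter-bearing HepG2 cells in charcoal-stripped serum received substances for approximately 24 h before viability was assessed fluorometrically with CellTiter-Fluor.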

7G8 = experiment: qHTS profiling for inhibitors of Plasmodium falciparum proliferation (AID 504749); note: nearly all actives have a fitted effect of over 60% in size; note: potency is the fitted concentration of half-maximal effect;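 for activity, negative = inhibition: 0% = DMSO vehicle and full inhibition = artemisinin control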; conditions: P. falciparum in erythrocytes, SYBR Green DNA, 72 h; series mostly up to 28.7 µM
In short: as §2

[10] = measured here: PEO1 parental Z-AUC

Chain of Nuclear receptor subfamily 1 group I member 2 (Homo sapiens) (O75469 whole entry, looked up): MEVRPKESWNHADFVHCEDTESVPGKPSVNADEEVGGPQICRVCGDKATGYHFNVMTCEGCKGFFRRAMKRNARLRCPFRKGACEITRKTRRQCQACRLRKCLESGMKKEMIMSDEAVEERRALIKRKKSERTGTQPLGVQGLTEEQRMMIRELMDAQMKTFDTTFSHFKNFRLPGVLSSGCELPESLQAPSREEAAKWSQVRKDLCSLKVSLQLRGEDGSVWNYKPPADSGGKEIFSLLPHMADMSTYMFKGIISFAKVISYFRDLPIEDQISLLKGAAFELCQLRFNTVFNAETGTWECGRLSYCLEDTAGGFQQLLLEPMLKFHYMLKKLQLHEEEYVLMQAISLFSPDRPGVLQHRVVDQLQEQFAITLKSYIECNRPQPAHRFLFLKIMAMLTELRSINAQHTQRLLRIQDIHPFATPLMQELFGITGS
Chain of Cytochrome P450 1A2 (Homo sapiens) (P05177 whole entry, looked up): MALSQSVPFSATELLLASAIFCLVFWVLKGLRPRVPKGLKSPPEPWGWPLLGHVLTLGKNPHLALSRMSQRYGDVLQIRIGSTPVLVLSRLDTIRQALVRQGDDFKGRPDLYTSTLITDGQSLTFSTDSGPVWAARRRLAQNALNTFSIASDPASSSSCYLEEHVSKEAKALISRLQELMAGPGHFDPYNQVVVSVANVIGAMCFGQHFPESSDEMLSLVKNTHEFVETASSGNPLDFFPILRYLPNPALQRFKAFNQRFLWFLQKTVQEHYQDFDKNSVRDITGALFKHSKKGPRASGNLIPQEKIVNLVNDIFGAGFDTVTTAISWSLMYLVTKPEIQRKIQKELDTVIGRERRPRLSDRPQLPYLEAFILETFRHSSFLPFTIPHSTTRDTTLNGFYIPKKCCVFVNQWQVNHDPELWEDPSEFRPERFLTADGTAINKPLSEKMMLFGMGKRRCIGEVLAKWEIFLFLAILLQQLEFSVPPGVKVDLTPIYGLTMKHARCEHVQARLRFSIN

CCCCC/C=C\C/C=C\C/C=C\CCCCC(=O)O
inactive: activity change, negative = inhibition [1] -0.723% [at 3.26 µM] | activity change, negative = inhibition [2] 7.42% [at 4.62 µM] | max response [3] -1.8% | activation [4] -11.8% [at 5 µM] | activity change, negative = inhibition [5] -11% [at 5 µM] | activity change, negative = inhibition [6] 4.34% [at 5 µM] | activity, negative = inhibition ([7]; parasite line A) -2.11% | activity, negative = inhibition ([7]; parasite line B) -8.25% | Potency (3D7) | Potency (AA1029) | Potency (AS120) | Potency (ATS189) | Potency (ATS95) | Potency (C2A) | Potency (CP185) | Potency (CP191) | Potency (CP192) | Potency (CP194)

CO[C@H]1O[C@@H]2O[C@@]3(C)CC[C@H]4[C@H](C)CC[C@@H]([C@H]1C)[C@@]24OO3
inactive: Z-AUC [8] -0.105
0.613: Z-AUC [8, 10]
0.87: Z-AUC ([8]; measured here: PEO4 Z-AUC)

C=C1CC[C@H](O)C/C1=C\C=C1/CCC[C@]2(C)[C@@H]([C@H](C)CCCC(C)C)CC[C@@H]12
active: Potency [4] 31600 nM
inactive: outcome [1] | Potency [2] | max response [3] 0.0382% | outcome [9] | outcome [5] | outcome [6]

CCOC(=O)c1c[nH]c2cc(OCC(C)C)c(OCC(C)C)cc2c1=O
active: Potency ([7]; parasite line A) 39.8 nM | Potency ([7]; parasite line B) 56.2 nM | Potency (3D7) 126 nM | Potency (7G8) 70.8 nM | Potency (AA1029) 79.4 nM | Potency (AS120) 44.7 nM | Potency (ATS189) 63.1 nM | Potency (ATS95) 89.1 nM | Potency (C2A) 199 nM | Potency (CP185) 100 nM | Potency (CP191) 50.1 nM

Oc1ccc(/C=C/c2cc(O)cc(O)c2)cc1
active: Potency [4] 31600 nM
inactive: outcome [1] | max response [3] -1.38% | outcome [9] | outcome [5] | outcome [6] | Z-AUC [8] 0.778
0.679: Z-AUC ([8]; measured here: PEO4 Z-AUC)
1.04: Z-AUC [8, 10]

CCCCCCCCCCCC(=O)OCC(O)CO (stereo not drawn)
inactive: outcome [1] | max response [3] 2.27% | outcome [9] | Potency [4] | outcome [5] | outcome [6] | activity, negative = inhibition ([7]; parasite line A) 0.724% | activity, negative = inhibition ([7]; parasite line B) -1.86% | Potency (3D7) | Potency (7G8) | Potency (AA1029) | Potency (AS120) | Potency (ATS189) | Potency (ATS95) | Potency (C2A) | Potency (CP185) | Potency (CP191) | Potency (CP192) | Potency (CP194)

CCC[C@@H]1C[C@@H](C(=O)N[C@@H]([C@H]2O[C@H](SC)[C@H](O)[C@@H](O)[C@H]2O)[C@H](C)Cl)N(C)C1
inactive: Z-AUC [8] 1.72
1.69: Z-AUC [8, 10]
1.63: Z-AUC ([8]; measured here: PEO4 Z-AUC)

CC[C@H](CC[C@@H](C)[C@H]1CC[C@H]2[C@@H]3CC=C4C[C@@H](O)CC[C@]4(C)[C@H]3CC[C@]12C)C(C)C
0.643: Z-AUC [8, 10]
0.776: Z-AUC ([8]; measured here: PEO4 Z-AUC)
inactive: outcome [1] | max response [3] -1.45% | outcome [9] | Potency [4] | outcome [5] | outcome [6] | Z-AUC [8] 0.987

CC/C=C\C/C=C\C/C=C\C/C=C\C/C=C\CCCC(=O)O
inactive: outcome [1] | Potency [2] | max response [3] 0.593% | outcome [9] | Potency [4] | outcome [5] | outcome [6] | activity, negative = inhibition ([7]; parasite line A) -4.56% | activity, negative = inhibition ([7]; parasite line B) -6.54% | Potency (3D7) | Potency (AA1029) | Potency (AS120) | Potency (ATS189) | Potency (ATS95) | Potency (C2A) | Potency (CP185) | Potency (CP191) | Potency (CP192) | Potency (CP194)
